# Reference: paper PMC11006913
# Substitutions are numbered along the chain they refer to.
# Columns and labels:
# Assay in all cases: PBM; 200 nM protein, PBS
# Details in all cases: dsDNA, one strand shown
# [1] = biological target: T1, VENTX (Homo sapiens, UniProt O95231 78-163, R121Q)
# T1 sequence: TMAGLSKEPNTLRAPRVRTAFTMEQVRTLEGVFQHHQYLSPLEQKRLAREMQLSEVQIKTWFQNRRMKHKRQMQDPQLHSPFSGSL
# [2] = biological target: T2, VENTX (Homo sapiens, UniProt O95231 78-163)
# T2 sequence: T1 sequence with Q44R
# [3] = biological target: ALX4 (Homo sapiens, UniProt Q9H161 200-286)
# [4] = biological target: T3, PAX4 (Homo sapiens, UniProt O43316 9-242, R200K)
# T3 sequence: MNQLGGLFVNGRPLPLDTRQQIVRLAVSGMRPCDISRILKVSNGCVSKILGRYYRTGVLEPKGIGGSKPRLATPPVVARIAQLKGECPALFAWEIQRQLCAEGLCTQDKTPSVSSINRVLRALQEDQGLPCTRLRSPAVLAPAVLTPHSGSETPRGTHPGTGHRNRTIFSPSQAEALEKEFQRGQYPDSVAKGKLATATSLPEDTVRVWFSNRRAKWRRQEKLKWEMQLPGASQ
# [5] = biological target: T4, VENTX (Homo sapiens, UniProt O95231 78-163, Y115F)
# T4 sequence: T1 sequence with Y38F, Q44R
# [6] = biological target: T5, PAX4 (Homo sapiens, UniProt O43316 9-242)
# T5 sequence: T3 sequence with K192R
# [7] = biological target: ALX4 (Homo sapiens, UniProt Q9H161 200-286, Q225E)
# [8] = biological target: MSX2 (Homo sapiens, UniProt P35548 130-214, R199I)
# [9] = biological target: T6, PAX4 (Homo sapiens, UniProt O43316 9-242, R200Q)
# T6 sequence: T3 sequence with K192Q
# [10] = biological target: T7, PAX4 (Homo sapiens, UniProt O43316 9-242, F177V)
# T7 sequence: T3 sequence with F169V, K192R
# [11] = biological target: MSX2 (Homo sapiens, UniProt P35548 130-214)
# [12] = biological target: T8, PAX4 (Homo sapiens, UniProt O43316 9-242, F177Y)
# T8 sequence: T3 sequence with F169Y, K192R
# [13] = biological target: MSX2 (Homo sapiens, UniProt P35548 130-214, F161Y)
# [14] = biological target: T9, PAX4 (Homo sapiens, UniProt O43316 9-242, R227W)
# T9 sequence: T3 sequence with K192R, R219W
# [15] = biological target: HOXA2 (Homo sapiens, UniProt O43364 129-215, R185T)
# [16] = biological target: HOXA2 (Homo sapiens, UniProt O43364 129-215, R185K)
# [17] = biological target: HOXA2 (Homo sapiens, UniProt O43364 129-215, Y150S)
# [18] = biological target: HOXA2 (Homo sapiens, UniProt O43364 129-215)
# [19] = biological target: HOXA7 (Homo sapiens, UniProt P31268 116-202)
# [20] = biological target: HOXA7 (Homo sapiens, UniProt P31268 116-202, W177C)
# Sequence of HOXA7 (Homo sapiens, UniProt P31268 116-202, W177C) (P31268 116-202 W177C): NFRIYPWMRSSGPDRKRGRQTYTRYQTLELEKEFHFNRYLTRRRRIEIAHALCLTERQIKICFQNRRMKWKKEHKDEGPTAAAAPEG
# Sequence of MSX2 (Homo sapiens, UniProt P35548 130-214, R199I) (P35548 130-214 R199I): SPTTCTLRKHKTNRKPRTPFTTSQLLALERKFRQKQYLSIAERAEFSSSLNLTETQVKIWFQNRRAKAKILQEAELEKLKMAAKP
# Sequence of MSX2 (Homo sapiens, UniProt P35548 130-214, F161Y) (P35548 130-214 F161Y): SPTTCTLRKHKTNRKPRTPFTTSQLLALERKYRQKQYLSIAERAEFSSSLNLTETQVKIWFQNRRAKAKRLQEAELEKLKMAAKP
# Sequence of MSX2 (Homo sapiens, UniProt P35548 130-214) (P35548 130-214): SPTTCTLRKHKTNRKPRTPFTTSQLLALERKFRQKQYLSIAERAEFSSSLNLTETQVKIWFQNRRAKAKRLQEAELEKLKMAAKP
# Sequence of ALX4 (Homo sapiens, UniProt Q9H161 200-286, Q225E) (Q9H161 200-286 Q225E): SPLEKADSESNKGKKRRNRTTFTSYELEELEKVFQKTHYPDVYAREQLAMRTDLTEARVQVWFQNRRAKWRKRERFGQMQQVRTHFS
# Sequence of HOXA7 (Homo sapiens, UniProt P31268 116-202) (P31268 116-202): as the sequence (P31268 116-202 W177C) above, with C62W counted along it
# Sequence of ALX4 (Homo sapiens, UniProt Q9H161 200-286) (Q9H161 200-286): as the sequence (Q9H161 200-286 Q225E) above, with E26Q counted along it
# Sequence of HOXA2 (Homo sapiens, UniProt O43364 129-215, R185K) (O43364 129-215 R185K): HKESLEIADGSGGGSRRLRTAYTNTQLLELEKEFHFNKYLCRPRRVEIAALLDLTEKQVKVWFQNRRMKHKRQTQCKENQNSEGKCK
# Sequence of HOXA2 (Homo sapiens, UniProt O43364 129-215, R185T) (O43364 129-215 R185T): as the sequence (O43364 129-215 R185K) above, with K57T counted along it
# Sequence of HOXA2 (Homo sapiens, UniProt O43364 129-215, Y150S) (O43364 129-215 Y150S): as the sequence (O43364 129-215 R185K) above, with Y22S, K57R counted along it
# Sequence of HOXA2 (Homo sapiens, UniProt O43364 129-215) (O43364 129-215): as the sequence (O43364 129-215 R185K) above, with K57R counted along it
sequence,measurement,setting,value
GAAGCCGC,binding signal,[1],"8.12 upbm affinity estimate (log intensity, higher = more binding, comparable within an allelic series)"
same,binding signal,[2],"8.07 upbm affinity estimate (log intensity, higher = more binding, comparable within an allelic series)"
same,binding signal,[3],"8.19 upbm affinity estimate (log intensity, higher = more binding, comparable within an allelic series)"
same,binding signal,[4],"9.31 upbm affinity estimate (log intensity, higher = more binding, comparable within an allelic series)"
same,binding signal,[5],"8.31 upbm affinity estimate (log intensity, higher = more binding, comparable within an allelic series)"
same,binding signal,[6],"9.25 upbm affinity estimate (log intensity, higher = more binding, comparable within an allelic series)"
same,binding signal,[7],"8.07 upbm affinity estimate (log intensity, higher = more binding, comparable within an allelic series)"
same,binding signal,[8],"9.54 upbm affinity estimate (log intensity, higher = more binding, comparable within an allelic series)"
same,binding signal,[9],"9.31 upbm affinity estimate (log intensity, higher = more binding, comparable within an allelic series)"
same,binding signal,[10],"9.32 upbm affinity estimate (log intensity, higher = more binding, comparable within an allelic series)"
same,binding signal,[11],"9.58 upbm affinity estimate (log intensity, higher = more binding, comparable within an allelic series)"
same,binding signal,[12],"9.18 upbm affinity estimate (log intensity, higher = more binding, comparable within an allelic series)"
same,binding signal,[13],"9.63 upbm affinity estimate (log intensity, higher = more binding, comparable within an allelic series)"
same,binding signal,[14],"9.34 upbm affinity estimate (log intensity, higher = more binding, comparable within an allelic series)"
CCGAGGGC,binding signal,[1],"7.98 upbm affinity estimate (log intensity, higher = more binding, comparable within an allelic series)"
same,binding signal,[2],"8.24 upbm affinity estimate (log intensity, higher = more binding, comparable within an allelic series)"
same,binding signal,[3],"8.14 upbm affinity estimate (log intensity, higher = more binding, comparable within an allelic series)"
same,binding signal,[5],"8.11 upbm affinity estimate (log intensity, higher = more binding, comparable within an allelic series)"
same,binding signal,[7],"8.07 upbm affinity estimate (log intensity, higher = more binding, comparable within an allelic series)"
same,binding signal,[15],"7.12 upbm affinity estimate (log intensity, higher = more binding, comparable within an allelic series)"
same,binding signal,[8],"9.49 upbm affinity estimate (log intensity, higher = more binding, comparable within an allelic series)"
same,binding signal,[16],"10.3 upbm affinity estimate (log intensity, higher = more binding, comparable within an allelic series)"
same,binding signal,[11],"9.42 upbm affinity estimate (log intensity, higher = more binding, comparable within an allelic series)"
same,binding signal,[13],"9.43 upbm affinity estimate (log intensity, higher = more binding, comparable within an allelic series)"
same,binding signal,[17],"10.3 upbm affinity estimate (log intensity, higher = more binding, comparable within an allelic series)"
same,binding signal,[18],"7.2 upbm affinity estimate (log intensity, higher = more binding, comparable within an allelic series)"
AGCGATTA,binding signal,[1],"11.2 upbm affinity estimate (log intensity, higher = more binding, comparable within an allelic series)"
same,binding signal,[2],"12.3 upbm affinity estimate (log intensity, higher = more binding, comparable within an allelic series)"
same,binding signal,[5],"11.3 upbm affinity estimate (log intensity, higher = more binding, comparable within an allelic series)"
GCGCAGCA,binding signal,[1],"7.82 upbm affinity estimate (log intensity, higher = more binding, comparable within an allelic series)"
same,binding signal,[2],"7.9 upbm affinity estimate (log intensity, higher = more binding, comparable within an allelic series)"
same,binding signal,[5],"7.91 upbm affinity estimate (log intensity, higher = more binding, comparable within an allelic series)"
CGTCCAGC,binding signal,[1],"8.04 upbm affinity estimate (log intensity, higher = more binding, comparable within an allelic series)"
same,binding signal,[2],"7.65 upbm affinity estimate (log intensity, higher = more binding, comparable within an allelic series)"
same,binding signal,[19],"8.59 upbm affinity estimate (log intensity, higher = more binding, comparable within an allelic series)"
same,binding signal,[5],"7.81 upbm affinity estimate (log intensity, higher = more binding, comparable within an allelic series)"
same,binding signal,[8],"9.63 upbm affinity estimate (log intensity, higher = more binding, comparable within an allelic series)"
same,binding signal,[11],"9.6 upbm affinity estimate (log intensity, higher = more binding, comparable within an allelic series)"
same,binding signal,[13],"9.74 upbm affinity estimate (log intensity, higher = more binding, comparable within an allelic series)"
same,binding signal,[20],"8.41 upbm affinity estimate (log intensity, higher = more binding, comparable within an allelic series)"
GTATTAAA,binding signal,[1],"9.94 upbm affinity estimate (log intensity, higher = more binding, comparable within an allelic series)"
same,binding signal,[2],"10.3 upbm affinity estimate (log intensity, higher = more binding, comparable within an allelic series)"
ATTAGGTG,binding signal,[1],"10.8 upbm affinity estimate (log intensity, higher = more binding, comparable within an allelic series)"
same,binding signal,[2],"11.2 upbm affinity estimate (log intensity, higher = more binding, comparable within an allelic series)"
same,binding signal,[19],"10 upbm affinity estimate (log intensity, higher = more binding, comparable within an allelic series)"
same,binding signal,[5],"10.5 upbm affinity estimate (log intensity, higher = more binding, comparable within an allelic series)"
same,binding signal,[20],"8.8 upbm affinity estimate (log intensity, higher = more binding, comparable within an allelic series)"
ACCGATTA,binding signal,[1],"11.5 upbm affinity estimate (log intensity, higher = more binding, comparable within an allelic series)"
same,binding signal,[2],"12.9 upbm affinity estimate (log intensity, higher = more binding, comparable within an allelic series)"
same,binding signal,[5],"11.5 upbm affinity estimate (log intensity, higher = more binding, comparable within an allelic series)"
GTCTCCAC,binding signal,[1],"8.1 upbm affinity estimate (log intensity, higher = more binding, comparable within an allelic series)"
same,binding signal,[2],"8.02 upbm affinity estimate (log intensity, higher = more binding, comparable within an allelic series)"
same,binding signal,[5],"8.1 upbm affinity estimate (log intensity, higher = more binding, comparable within an allelic series)"
CTAATCGA,binding signal,[1],"11.6 upbm affinity estimate (log intensity, higher = more binding, comparable within an allelic series)"
same,binding signal,[2],"12.5 upbm affinity estimate (log intensity, higher = more binding, comparable within an allelic series)"
same,binding signal,[5],"11.1 upbm affinity estimate (log intensity, higher = more binding, comparable within an allelic series)"
